Measured values published in publication PMC4552634, “A New Set of Chemical Starting Points with Plasmodium falciparum Transmission-Blocking Potential for Antimalarial Drug Discovery” (PLoS ONE, 2015).
Hit rate of the full screen: of about 13,000 compounds, about 3,200 (25%) showed an effect of 50% or more. The list shows a part of the results.

tested on: P. falciparum stage V gametocytes; set-up: BacTiter-Glo ATP luminescence viability of purified stage V gametocytes in 384-well plates, per cent inhibition versus DMSO; settings: 48 h, 5 µM; inhibitor

Compound	% Inhibition
CN1CC[C@H](N(Cc2ccccc2F)c2ccc(C#N)c(Cl)c2)C1 [TCMDC-137035]	21.12%
Nc1cc(C=Cc2ccc(O)cc2)nc2ccccc12 [TCMDC-138973]	-27.13%
NC1CCN(Cc2cccc(-c3ccc(-c4nc5ccccc5[nH]4)s3)c2)C1.O=C(O)C(F)(F)F (centres unmarked) [TCMDC-133869]	26.1%
CN1CCN(C(=O)CN2CCC3(CCC2=O)NC(=O)c2ccccc2O3)CC1 (centres unmarked) [TCMDC-125378]	-32.42%
COc1ccc(CN2CCN(CCOC(c3ccccc3)c3ccc(Cl)cc3)CC2)c(O)c1 (centres unmarked) [TCMDC-135692]	28.74%
O=C(NCCCCN1CCC(c2ccc3ccccc3c2O)CC1)c1ccc(-c2ccc(Cl)cc2)cc1 [TCMDC-138663]	108.9%
CNCCNCc1ccc(-c2ccc(-c3nc4ccc(C(F)(F)F)cc4[nH]3)s2)cc1 [TCMDC-132838]	66.7%
CO/C(=C\C=C\c1cc2cc(Cl)c(Cl)cc2[nH]1)C(=O)NCCCCN1CCN(c2ccccc2OC)CC1 [TCMDC-139178]	-64.2%
O=C(NCc1ccc(F)cc1)Nc1cccc(-c2ccc(-c3nc4ccc(F)cc4[nH]3)cc2)c1 [TCMDC-133301]	-42.08%
N=C(N)c1cc(Cl)cc(NC(=O)Nc2cc(Cl)cc(C(=N)N)c2)c1 [TCMDC-124110]	-2.183%
Cc1cccc(N2CCN(C3CCC(NC(=O)c4cc5ccccc5[nH]4)CC3)CC2)c1C (centres unmarked) [TCMDC-132891]	-4.538%
Clc1ccc2c(NN=Cc3cccnc3)ccnc2c1 [TCMDC-123968]	-19.33%
CO/C(=C\C=C\c1cc2cc(Cl)c(Cl)cc2[nH]1)C(=O)NCCCN1CCN(c2cccc(CCO)c2)CC1 [TCMDC-139549]	-37.75%
CCN1CCC(N(Cc2ccc(-c3ccc(C(F)(F)F)cc3)cc2)C(=O)Cn2c(SCc3ccc(F)cc3)nc(=O)c3c2CCC3)CC1 [TCMDC-140976]	69.1%
COc1ccc(NC(=O)CCNc2cc(C)nc(Nc3ccccc3)n2)cc1 [TCMDC-134731]	16.78%
CCOC(=O)CNC(=O)N(CCN(Cc1ccccc1)C(=O)NCC(=O)OCC)Cc1ccccc1 [TCMDC-138999]	6.745%
CCOC(=O)c1ccc(N=C2SC(=Cc3cc(Br)ccc3O)C(=O)N2C)cc1 [TCMDC-125656]	2.309%
O=C(Nc1ccc(S(=O)(=O)NCCCN2CCOCC2)cc1)c1cc(-c2ccccc2)n[nH]1 [TCMDC-125046]	-31.32%
CSc1ccc(CN2CCC(CNC(=O)c3cc(-c4ccccc4F)cs3)C2)cc1.O=C(O)C(F)(F)F (centres unmarked) [TCMDC-134460]	78.38%
CCOc1ccc(-c2nonc2NC(=O)c2ccccc2Cl)cc1OCC [TCMDC-125205]	48.31%
CN(C)Cc1ccc(-c2ccc3c(Nc4ccc(Oc5ccccc5)cc4)ccnc3c2)o1 [TCMDC-138401]	-9.57%
CC1CN(CCCn2c3ccccc3c3ccc(C(=O)CCCN(C)C)cc32)CC(C)N1 (centres unmarked) [TCMDC-137742]	88.42%
COc1ccc(Nc2nccc(NCCNC(=O)Nc3cc(C)ccc3C)n2)cc1 [TCMDC-133644]	-56.14%

Compound	% Inhibition
C=CCOc1cc(Cc2cnc(N)nc2N)cc(OC)c1OC [TCMDC-138042]	-3.964%
Cc1ccc(-c2cnc3[nH]cc(-c4ccc(C(=O)O)c(C)c4)c3c2)cc1C.O=C(O)C(F)(F)F [TCMDC-136381]	18.23%
CCn1c(C)cc(C=C2SC(=Nc3ccccc3)NC2=O)c1C [TCMDC-124456]	-43.68%
O=C(Nc1cccc(N2CCC(NCCCc3ccncc3)CC2)c1)c1cccc(C(F)(F)F)c1 [TCMDC-124659]	7.336%
COc1ccccc1/C=C/C(=O)NC1CCC(CCN2CCc3ccc(-c4cc(C)no4)cc3CC2)CC1 (centres unmarked) [TCMDC-139975]	80.37%
Cc1[nH]nc2ccc(-c3cc(OC[C@@H](N)Cc4ccccc4)cnc3-c3ccc(OCc4cccc(F)c4)cc3)cc12 [TCMDC-136225]	97.54%
CCCCCCN1CCC(NCc2ccc(Cl)cc2)CC1 [TCMDC-141666]	71.31%
COc1ccc2nccc([C@@H](O)CN3CCC(CO)(NCc4cc5ccccc5o4)CC3)c2c1 [TCMDC-140494]	12.97%
CC(C)CNC(=O)CN1C(=O)C(c2ccccc2)(c2ccccc2)N=C1N [TCMDC-137006]	-9.905%
COc1ccc(Cn2c(=O)[nH]c3cc(C(=O)NC4CCN(Cc5ccccc5)CC4)ccc3c2=O)cc1 [TCMDC-123588]	-15.29%
CC1CC(C)CN(S(=O)(=O)c2cc(C(=O)Nc3cccc([N+](=O)[O-])c3)ccc2Br)C1 (centres unmarked) [TCMDC-124626]	-10.68%
COc1ccc(C(=O)Nc2cc(Cl)c3c(c2)C2CCCN2CC3)cc1C(F)(F)F (centres unmarked) [TCMDC-139417]	-51.32%
CCCNCc1ccc(-c2ccc(CN(CCOC)C(=O)CCc3ccc(OC)cc3)cc2)nc1 [TCMDC-141539]	54.14%
CCOc1ccccc1C(=O)Nc1cccc(-c2nc3ncccn3c2C)c1 [TCMDC-124461]	18.92%
CC(C)CNCc1cccc(-c2cccc(CNC3CCN(Cc4ccccc4)CC3)c2)c1 [TCMDC-140479]	106.4%
CCN1CCCC1CN(Cc1ccc(-c2ccc(C(F)(F)F)cc2)cc1)C(=O)Cn1c(CCc2cccc(F)c2F)nc(=O)c2ccccc21 (centres unmarked) [TCMDC-141061]	68.75%
CC(=O)Nc1ccc(C(=O)Nc2cccc(-c3ccc(-c4nc5cc(F)ccc5[nH]4)s3)c2)cn1 [TCMDC-136833]	-51.51%
CC(C)(C)NS(=O)(=O)c1cc(C(=O)N2CCC(CCN3CCC(O)(c4cccc(C(F)(F)F)c4)CC3)(c3cccc(F)c3)CC2)c(Cl)cc1F [TCMDC-135886]	93.87%
O=c1cc(NCCCNCc2cccc(OC(F)(F)F)c2)[nH]c2ccccc12 [TCMDC-139418]	80.26%
CC(C)CNCc1cccc(-c2ccc(CNc3ccc(C(=O)c4ccccc4)cc3)cc2)c1 [TCMDC-140728]	10.94%
O=C(O)c1ccc2nc(-c3ccc(-c4ccccc4)cc3)n(C3CCN(Cc4ccc(-c5ncc[nH]5)cc4)CC3)c2c1 [TCMDC-134669]	12.72%
CC(C)Nc1nc(NCCc2cnc[nH]2)nc(Nc2ccc(Oc3ccccc3)cc2)n1 [TCMDC-139746]	-7.765%
CN(C)c1cccc2c(S(=O)(=O)Nc3cccc(CCN4CCC(N5CCCCC5)CC4)c3)cccc12 [TCMDC-134066]	76.83%

Compound	% Inhibition
COc1ccc(-c2nc3c(N)nc(N)nc3nc2C(C)C)cc1 [TCMDC-132109]	-10.94%
CCCNCc1ccc(-c2ccc(CN(CCOC)C(=O)COc3ccccc3Cl)cc2)nc1 [TCMDC-141541]	51.3%
CN(Cc1ccc(C#N)cc1)C1CCN(c2cc(NC(=O)c3cccc(F)c3)ccn2)CC1 [TCMDC-134976]	-19.78%
COc1ccc(NC(=O)NC2CCN(c3ccnc4ccccc34)C2)cc1 (centres unmarked) [TCMDC-133575]	3.669%
CCNc1cc(CCCC(=O)OCC)nc(Nc2ccc(C)cc2)n1 [TCMDC-134018]	-48.18%
CCN(CCCN1CCCCC1)c1cc(C)nc(Nc2cc(C)ccc2C)n1 [TCMDC-132449]	18.24%
COc1cccc(OC)c1-c1ccccc1NC(=O)N1CCCc2cc(C)ccc21 [TCMDC-136199]	-20.26%
CN(C)c1nc(NCc2ccccc2)nc(N/N=C/c2cc([N+](=O)[O-])ccc2O)n1 [TCMDC-124126]	65.13%
COc1cccc(C2CCN(CCN3CCC(NC(=O)c4ccc(-c5ccc(Cl)cc5)cc4)CC3)CC2)c1 [TCMDC-138833]	-13.87%
CN1CCN(CCCN(Cc2ccc(-c3cccc(CNCc4ccc5c(c4)OCO5)c3)cc2)C(=O)NCCc2ccccc2)CC1 [TCMDC-140947]	67.47%
O=C(Nc1ccc(OC2CCN(Cc3ccsc3)C2)c(Cl)c1)c1ccc(F)cc1 (centres unmarked) [TCMDC-133952]	22.72%
CCCCc1ccc(-c2c(N)nc(N)nc2CC)cc1 [TCMDC-138064]	-26.34%
Cc1cc(N(CCN2CCCCC2)CCN2CCCCC2)nc(Nc2ccc(Cl)cc2)n1 [TCMDC-138002]	37.36%
Cc1nc2nc(N)nc(N)c2c(C)c1Cc1ccc(N)cc1 [TCMDC-137633]	-5.029%
Cc1cc(C)c2oc(-c3cccc(NC(=O)c4ccc([N+](=O)[O-])o4)c3C)nc2c1 [TCMDC-123704]	43.1%
COc1cc(NCCCNCc2cn(S(=O)(=O)c3ccccc3)c3ccccc23)nc2ccccc12 [TCMDC-140214]	73.5%
Cc1cc(N2CCOCC2)nc2ccc(NC(=O)c3ccc(Cl)c([N+](=O)[O-])c3)cc12 [TCMDC-125441]	-11.29%
COc1cccc(C(=O)NC(C=Cc2ccccc2)c2cc(Cl)c3cccnc3c2O)c1 (centres unmarked) [TCMDC-125550]	112.7%
COc1cc(Nc2ncc3c(C)nc(-c4cc5ccccc5[nH]4)n3n2)cc(OC)c1OC [TCMDC-138905]	5.084%
COc1ccc(-c2cccc(NC(=O)c3ccc(Cl)cc3)c2)cc1CN1CCCN(C)CC1 [TCMDC-132602]	-35%
O=C(/C=C/c1ccc(Cl)c(Cl)c1)NCCCCN1CCCN(C(=O)Nc2cc(Cl)cc(Cl)c2)CC1 [TCMDC-135929]	-18.98%
CCOc1ccc(-c2cc3nc(C4CCNCC4)c(C(=O)Nc4ccc(C)cc4Cl)cn3n2)cc1 [TCMDC-125296]	121.3%
